# Shown are actives, neighbours in structure and some others; about 11% of the full set was active somewhere.
# HPGD inh = qHTS Assay for Inhibitors of HPGD (15-Hydroxyprostaglandin Dehydrogenase); Potency, µM, hits mostly inhibitors; purified HPGD, NADH fluorescence kinetic, PGE2 substrate; AID 894, 2007; 15-hydroxyprostaglandin dehydrogenase [NAD(+)] (Homo sapiens), P15428; actives 4.3% (n = 150,000); active = well fitted inhibition curve with a large enough effect, not every such curve was filed as active; inconclusive = small, poorly fitted or top-dose-only effect, or another doubt; inactive = no such curve, though single readings can be large or run the other way
#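 20 nM HPGD preincubated 15 min at room temperature with compound in 50 mM Tris-HCl pH 8, 0.01% Tween 20. Started with 1 mM NAD+ and 30 uM prostaglandin E2; NADH fluorescence (360/450 nm) read 5 times over 30-s intervals, last minus first.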
# PNC inhibitor = High Content Assay for Compounds that inhibit the Assembly of the Perinucleolar Compartment; actives 3.1% (n = 140,000); activity change (PNC), negative = inhibition, % at 10 µM; PC3M PTB-GFP, PNC prevalence imaging, 16 h; active compounds read low;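 active = readout at or below -70, meaning at least 70% loss of cells showing the perinucleolar compartment, a nuclear body marking cancer cells; inconclusive = readout between -30 and a set limit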
#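 PC3M cells stably expressing PTB-GFP, 750–1000 cells/well, treated 16 h at 37 °C with compound (23 nl of library stock), in duplicate. After paraformaldehyde fixation and Hoechst stain, imaged at 20x; PNC prevalence scored by image analysis.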
# HTT aggregate = qHTS Multiplex Assay to Identify Dual Action Probes in a Cell Model of Huntington: Aggregate Formation (GFP); Potency, µM (top dose mostly 46.1 µM), most hits filed as inhibitors; actives 1.1% (n = 220,000); PC12 HttQ103-GFP aggregates, Acumen cytometry, 40 h; note: nearly all actives have a fitted effect of over 60% in size
#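 Multiplexed with ATP-based cell death, this channel scores GFP aggregates in PC12 cells expressing inducible HTTex1-Q103-GFP. Induction used 100 nM tebufenozide; compounds were tested in concentration series.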
# HTT cytoprotect = qHTS Multiplex Assay to Identify Dual Action Probes in a Cell Model of Huntington: Cytoprotection (ATP); PC12 HTT-Q103 induced, cytoprotection, ATP luminescence, 40 h; Potency, µM (highest dose often 56.4 µM), hits mostly activators; actives 0.14% (n = 230,000); note: nearly all actives have a fitted effect of over 45% in size
#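 ATP quantification (ATPlite) reports survival of PC12 cells in which tebufenozide, 100 nM final, switches on Htt exon 1 with 103 glutamines linked to GFP; compounds are titrated.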
# ALDH1A1 inh = qHTS Assay for Inhibitors of Aldehyde Dehydrogenase 1 (ALDH1A1) | Aldehyde dehydrogenase 1A1 (Homo sapiens), P00352 | Purified ALDH1A1, NADH fluorescence, propionaldehyde substrate | Potency, µM (titrated, usually from 75.3 µM), hits mostly inhibitors | actives 7.3% (n = 220,000) | AID 1030, 2008; active = well fitted inhibition curve with a large enough effect, not every such curve was filed as active; inconclusive = small, poorly fitted or top-dose-only effect, or another doubt; inactive = no such curve, though single readings can be large or run the other way
# Target sequence (P00352 whole entry, looked up): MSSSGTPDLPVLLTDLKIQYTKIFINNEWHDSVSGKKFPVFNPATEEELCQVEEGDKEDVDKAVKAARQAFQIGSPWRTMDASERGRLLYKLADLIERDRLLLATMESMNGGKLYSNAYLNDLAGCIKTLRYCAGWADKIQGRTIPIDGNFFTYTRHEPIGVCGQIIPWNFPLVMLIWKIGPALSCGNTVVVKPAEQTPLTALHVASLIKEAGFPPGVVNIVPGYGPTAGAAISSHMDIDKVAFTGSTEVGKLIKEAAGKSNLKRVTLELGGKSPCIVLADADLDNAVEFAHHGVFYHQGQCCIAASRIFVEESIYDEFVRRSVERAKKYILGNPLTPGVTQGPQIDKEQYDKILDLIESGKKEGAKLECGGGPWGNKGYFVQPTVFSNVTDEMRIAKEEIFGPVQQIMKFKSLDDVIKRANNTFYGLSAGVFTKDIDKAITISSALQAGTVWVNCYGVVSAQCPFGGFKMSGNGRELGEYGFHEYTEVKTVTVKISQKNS
# GoLoco inh red = qHTS Assay for Inhibitors of RGS12 GoLoco Motif Activity (Red Fluorophore); Gai1:RGS12 GoLoco peptide FP, rhodamine, 10 min; actives 0.44% (n = 230,000); Guanine nucleotide-binding protein G(i) subunit alpha-1 (Homo sapiens), P63096; Potency, µM (series often up to 61.6 µM), actives largely listed as inhibitors; active = well fitted inhibition curve with a large enough effect, not every such curve was filed as active; inactive = no such curve, though single readings can be large or run the other way; note: nearly all actives have a fitted effect of over 30% in size
# Numbers stand for hits; n = inactive; u = inconclusive; x = no result given; [ ] = remark or other dose. Unless noted, calls come from the whole dose curve; as a rule, active = well fitted curve in the direction sought with a large enough effect; inconclusive = small, poorly fitted or top-dose-only effect, or another doubt; inactive = no such curve, though single readings can be large; an effect the other way counts as inactive or inconclusive.
SMILES,HPGD inh,PNC inhibitor,HTT aggregate,HTT cytoprotect,ALDH1A1 inh,GoLoco inh red
CCC(C)/C(C)=N/NC(=O)c1cn(-c2ccccc2)nc1-c1ccccc1 (stereo not drawn),n,n,n,n[10 µM],6.3µM,n
CC(=O)Nc1ccc(S(=O)(=O)NNC(=O)c2cc3c4ccccc4n(C)c3s2)cc1,u,n,n,u,u,n
FC(F)(F)c1cccc(-c2nc3nc(Cl)c(Cl)nc3[nH]2)c1,u,x,u,n[10 µM],u,n[14.2 µM]
COc1ccc(C)cc1S(=O)(=O)N(CC(=O)NCc1ccc(Cl)cc1)Cc1ccccc1,n,n,28µM,n[10 µM],n,n
Cc1ccc(C(=O)N2CCC(C)CC2)cc1C,0.79µM,n,n,n[10 µM],11µM,n
CN(C)c1ccnc(Oc2ccc(Cl)cc2)c1C#N,32µM,n,u,n,25µM,n
O=C(O)CNCCc1ccccc1,n,x,x,n[10 µM],n[13.5 µM],n[14.2 µM]
CC1CCCC(C)N1C(=O)CSc1nnc(-c2c[nH]c3ccccc23)o1 (stereo not drawn),n,n,n,n,10µM,n
COc1ccc([N+](=O)[O-])cc1/C=N/NC(=O)CNC(=O)c1cccc(F)c1,25µM,u,n,n[10 µM],u,n
COc1cc(NS(=O)(=O)c2ccc(NC(=S)NC(=O)/C=C/c3ccc(OC)c(OC)c3)cc2)ncn1,x,x,n[9.22 µM],n[10 µM],u,n
Cc1cc(C(F)(F)F)n(-c2nc(C(=O)NN)cs2)n1,x,x,u,n[10 µM],2.24µM,n
COc1ccc(-c2nc(CSCC(=O)NCc3ccc4c(c3)OCO4)c(C)o2)cc1OC,u,-92.0,n,n[10 µM],n,n
O=C(/C=C/c1ccco1)N1CCN(C/C=C/c2ccccc2)CC1,n,u,n,n[10 µM],13µM,n
CCOC(=O)C1=C(C)NC(=O)NC1c1cc2c(cc1Br)OCO2 (stereo not drawn),n,n,n,n[10 µM],n,n
O=C(CSc1nnc(Cc2cccs2)n1Cc1ccco1)Nc1ccc(Br)cc1,u,n,n,n,20µM,n
Cc1ccc2[nH]c(=O)c(CN(CCO)Cc3nnnn3CCc3ccccc3)cc2c1,n,n,n,n,u,n
O=S(=O)(Cc1ccccc1Cl)CC(O)COc1ccccc1Cl (stereo not drawn),11µM,n,n,n,n,n
Cc1ccc2nc(C)/c(=N\O)c(C)nc2c1,n,n,n,n,n,n
O=C(c1ccc2c(c1)OCCCO2)c1cccs1,14µM,n,n,n[10 µM],n,n
CCCCn1c(/N=C/c2c[nH]c3ccccc23)nc2ccccc21,n,n,n,n,25.1µM,n
CCn1c(O)c(N=NC(=O)CNc2cccc(C)c2)c2ccccc21,n,u,u,n[10 µM],28µM,n
Clc1ccc(/C=C/c2ncc3ccccn23)cc1,x,x,n[9.22 µM],n[10 µM],n,n
Cc1ccc(C)c(NC(=O)CNS(=O)(=O)c2ccccc2)c1,n,-80.4,n,n[0.074 µM],n,n
O=C(CN1C(=O)NC2(CCCCCCC2)C1=O)NCc1ccc2c(c1)OCO2,31.6µM,n,n,n,n,n
O=C(O)CCC(=O)OC[C@@H](NC(=O)C(Cl)Cl)C(O)c1ccc([N+](=O)[O-])cc1 (stereo partly drawn),n,x,x,u,n,n
SMILES,HPGD inh,PNC inhibitor,HTT aggregate,HTT cytoprotect,ALDH1A1 inh,GoLoco inh red
COc1cc(C(N)=O)cc(Cl)c1OC,x,x,n[9.22 µM],n[10 µM],n,n
Cc1onc(-c2ccccc2)c1C(=O)Nc1cccnc1,n,u,n,n[10 µM],u,n
CCOC(=O)Cn1c(O)c(N=NC(=O)OC)c2ccccc21,x,x,n[9.22 µM],n[10 µM],x,n
CCCCC(=O)Nc1cccc(-c2cn3ccccc3n2)c1,x,u,n,n,28µM,x
CCCCCCCCCCCCC(C(=O)O)C(C)C(=O)O (stereo not drawn),n,x,x,n,n,n
CCOc1ccc(NC(=S)Nc2ccccc2C2CC2)cc1,x,x,n[9.22 µM],n[10 µM],n,n
CCC(C)[C@H](NC(=O)NCCCOC(C)C)C(=O)OC (stereo partly drawn),x,x,n[9.22 µM],n[10 µM],n,n
COc1ccc(C(=O)NC(NC(=O)c2ccc(OC)c(OC)c2)c2ccccc2F)cc1OC,n,n,n,x,u,n
CCOc1ccc(NC(=O)C2CC=CCC2C(=O)O)cc1 (stereo not drawn),n,n,n,n[0.074 µM],n,n
O=C(CSc1nc(-c2ccco2)cc(C(F)(F)F)n1)NC1CCCC1,14µM,u,n,n,u,n
CCC(c1nnc(SCC(=O)Nc2cc(Cl)ccc2C#N)n1C1CCCCC1)N(C)C (stereo not drawn),n,-107,n,n[10 µM],n,n
CCOC(=O)c1nn(-c2ccccc2)c2nnc(Cc3ccc(Cl)cc3)c(=O)n12,n,n,n,x,n,n
Cc1cccc(C)c1OCc1n[nH]c(=S)o1,n,n,n,n[1.9 µM],8.9µM,n
CC1(C)NC(=O)N(CCOCCOc2ccc3ccccc3c2Br)C1=O,n,-111,n,n,n,n
COc1ccc(N2CCN(C(=O)CSc3nnc(-c4cc5ccccc5cc4O)n3C)CC2)cc1,n,n,12.6µM,n,n,n
O=C(O)CCSc1nc2ccccc2s1,u,u,n,n,25µM,n
O=C(CN1CCCc2ccccc21)Nc1ccc(F)cc1[N+](=O)[O-],x,x,n,n,n,n
N#C/C(=C\c1ccc(N2CCOCC2)o1)c1ccccc1,u,-90.1,u,n,11.2µM,7.08µM
C[C@@]12C(=O)OC(=O)[C@]1(C)[C@H]1CC[C@@H]2O1,n,x,n,n,n,n
NC(=O)c1cc2ccccc2o/c1=N\NC(=O)c1ccco1,n,-119.3,n,n[10 µM],n,n
O=C(CC1C(=O)NCCN1C(=O)Nc1ccccc1)Nc1cc(Cl)ccc1Cl (stereo not drawn),x,x,n[9.22 µM],n[10 µM],x,n
O=C(c1ccco1)N1CCC2(CCCN(c3cccc(-c4ccccc4)c3)C2)CC1,n,x,x,u,25.1µM,n
O=C1[C@@H]2[C@H]3[C@H](O)[C@H](O)C/C(=N/OC[C@@H](O)COCc4ccco4)[C@@H]3CC[C@H]2C(=O)N1c1ccc(F)cc1F,x,x,x,n[10 µM],n[13.5 µM],x
COc1ccc2c(c1)C(=O)N(c1ccccc1OC)C(=O)C2,8.9µM,n,n,n[10 µM],18µM,n
CCN(CC(=O)Nc1ccc2c(c1)CCC2)Cc1nc2ccccc2c(=O)[nH]1,n,n,n,n[10 µM],14µM,n
O=C(CSc1ccc(-c2ccco2)nn1)NCc1ccc(F)cc1,n,n,n,n[10 µM],u,n
